# According to PubChem BioAssay AID1063 (University of Pittsburgh Molecular Library Screening Center, 2008):
# The whole screen tested about 200,000 compounds, of which about 18,000 (9%) were called active. Only a selection was taken, and actives are over-represented in it overall. Unmarked numbers belong to inactive results. Rule as the data show it: active = inhibition above about 50%; inactive = the rest.
# Assay: antileishmanial activity against promastigotes – primary screen (AID 1063);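 also: promastigotes grown with compound for 44 hours at 28 °C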
# Details: Leishmania major promastigotes, resazurin fluorescence viability; at 10 µM; stronger effect = higher value
row,Structure (SMILES),inhibition
1,O=C(c1ccncc1)c1ccc([N+](=O)[O-])cc1,5.83%
2,CC1(C)CC(CCC(=O)Nc2ccccc2Cl)C(=O)O1 (centres undefined),-7.36%
3,O=C(Nc1cccnc1)c1cccc(S(=O)(=O)N2CCCC2)c1,-5.74%
4,Oc1ccccc1N1CCN(C(=S)NCc2ccccc2)CC1,-5.57%
5,CC(O)c1cccc(NC(=O)Cc2cccc3ccccc23)c1 (centres undefined),4.7%
6,CSc1cc(C)[nH]c(=O)n1,-7.37%
7,Cc1ccc(-c2cc(C(F)(F)F)n3nc(C(=O)N4CCCC4)cc3n2)cc1,2.83%
8,CCCN(CCC)CCCNC(=O)CNC(=O)c1nn(-c2ccc(OC)cc2)c(=O)c2ccccc12,1.38%
9,O=C(Nc1ccccc1)N1CCN(C(=O)Nc2ccccc2)CC1,-5.42%
10,CC/C(O)=C1\C(=O)CC(C)(C)CC1=NCCc1nc2ccccc2[nH]1,2.52%
11,O=C(CSc1cccc2cccnc12)N/N=C/c1cccnc1,101% (active)
12,CC(=O)N/C(=C/c1ccc(Cl)cc1)C(=O)NCCc1c[nH]c2ccccc12,92.8% (active)
13,Cc1ccc(NC(=O)CN(C)S(=O)(=O)c2cnc[nH]2)cc1C,-1.54%
14,Nc1nnnn1CC(=O)N/N=C/c1ccc(-c2cccc(Cl)c2)o1,-9.69%
15,CCCCNc1nc2c(c(=O)n(C)c(=O)n2C)n1Cc1cccc(OC)c1,4.44%
16,Cc1cc(Oc2ccc(Cl)cc2)nc(SCC(=O)c2ccccc2)n1,95.7% (active)
17,O=C1CS(=O)CN1c1ccc(Oc2ccccc2)cc1 (centres undefined),-2.75%
18,CS(=O)(=O)N(CC(=O)Nc1ccc(Cl)c(Cl)c1)C1CCCCC1,15.8%
19,CN1CCN(c2ccc(S(=O)(=O)N3CCCCC3)cc2NC(=O)Cc2ccccc2F)CC1,67.6% (active)
20,COc1cc(OC)cc(-c2nc3ccccc3c(=O)n2NC(=O)c2cccnc2Cl)c1,46.3%
21,Cc1cc(C)cc(OCC(=O)NCc2cc(C)nc3ccccc23)c1,36.5%
22,CCOC(=O)c1ccc(NC2Nc3cc(C)nn3S2)cc1 (centres undefined),1.08%
23,COCCN(CCOC)S(=O)(=O)c1ccc(C(=O)Nc2nc3c(s2)CCc2ccccc2-3)cc1,78.1% (active)
24,COc1ccc(S(=O)(=O)NCC2CCCN(C(=O)c3occc3C)C2)cc1 (centres undefined),-1.89%
25,O=C(Nc1ccccc1)OCc1cn(-c2ccc(Cl)cc2)nn1,-4.84%

row,Structure (SMILES),inhibition
1,Oc1cccc(C2c3[nH]c4ccccc4c3CCN2Cc2cnn(-c3ccccc3)c2)c1 (centres undefined),-0.63%
2,Oc1ccccc1C=NC1CCCCC1N=Cc1ccccc1O (centres undefined),-8.81%
3,CCN(CC)CCNc1ccc(Cl)cc1[N+](=O)[O-],52.1% (active)
4,CCCC1NC(=S)NC(C)=C1C(C)=O (centres undefined),-12.4%
5,Cc1cc(NC(=O)CN2C(=O)NC(CCc3ccccc3)C2=O)no1 (centres undefined),4.06%
6,Cc1c(CCOC(=O)CC23CC4CC(CC(C)(C4)C2)C3)sc[n+]1Cc1ccc([N+](=O)[O-])cc1,87.9% (active)
7,COc1cccc(C2c3[nH]c4ccccc4c3CCN2Cc2cccc(C)n2)c1 (centres undefined),82.2% (active)
8,COC(=O)c1ccc(NC(=O)Nc2ccc(C)cc2)cc1,91.7% (active)
9,COCCNc1nc(-n2nc(C)cc2C)nc2sc3c(c12)CCCC3,64% (active)
10,Nc1c(NCCc2ccccc2)c2ccccc2oc1=O,-2.7%
11,CCCCC(C(=O)OCC(=O)c1ccc(OC)cc1)N1C(=O)c2ccccc2C1=O (centres undefined),-3.44%
12,NS(=O)(=O)c1ccc(CCNC(=O)c2ccc(Cl)cc2[N+](=O)[O-])cc1,6.41%
13,CS(=O)(=O)N1CCc2cc(C(=O)Nc3ccccc3)ccc21,-3.72%
14,COc1ccc(F)c(-c2nc(CN3CCC(c4ccccc4)CC3)c(C)o2)c1,48.2%
15,COC(=O)/C(NC(C)=O)=C(\C)c1ccc(Cl)cc1,0.11%
16,Cc1ccc(-c2nn(-c3ccccc3)cc2/C=N/NC(=O)c2ccc3c(c2)OCO3)cc1,8.23%
17,Cc1cccc(N=C2NC(=O)/C(=C/c3cn(C)c4ccccc34)S2)c1,10.8%
18,CC1CN(CCCOc2ccccc2-c2ccccc2)CC(C)O1 (centres undefined),88.7% (active)
19,N=c1c2c3c(sc2ncn1CCCN1CCOCC1)CCCCC3,90.5% (active)
20,CCO[C@H]1OC(C(=O)NCc2ccccc2)=C[C@@H](c2coc3ccccc3c2=O)[C@@H]1CCCO,8.75%
21,COC(=O)C[n+]1cccc2ccccc21,28.5%
22,COc1cccc(CN(C)CC(=O)NCc2ccccc2Cl)c1OC,2.93%
23,O=C(O)c1n[nH]nc1-c1ccccc1,-4.14%
24,Cc1ccc2c(Cl)c(C(=O)Nc3nn[nH]n3)sc2c1,12.8%
25,NNc1nc2c(Cl)cccc2s1,99.1% (active)

row,Structure (SMILES),inhibition
1,Cc1ccc(/C=N/NC(=O)Cn2ccc(C(F)(F)F)n2)o1,-8.92%
2,CC(C(=O)NCC1CCCCC1)N(C)Cc1cccc(Cl)c1 (centres undefined),-1.13%
3,CCC(c1nnnn1Cc1ccco1)N(CCc1ccccc1)Cc1cc2ccc(OC)cc2[nH]c1=O (centres undefined),85.7% (active)
4,CCOC(=O)C1CCCN(C(=O)c2cccc(S(=O)(=O)N3CCOCC3)c2)C1 (centres undefined),-6.48%
5,CC(=O)Nc1ccccc1OC(=O)N1CCOCC1,-2.48%
6,OC(COc1ccc2ccccc2c1)CN1CCOCC1 (centres undefined),59.9% (active)
7,C/C(=N\NC(=S)NC(C)C)c1ccc(C(C)(C)C)cc1,15%
8,COc1ccc(-c2nc3cc([N+](=O)[O-])ccc3o2)cc1OC,-4.49%
9,COc1ncnc2sc3c(c12)CCCC3,-1.31%
10,Cc1cc(C)n2nc(SCC(=O)NC(=O)NCc3ccco3)nc2n1,-4.34%
11,CCN(CC)S(=O)(=O)c1ccc(N2CCOCC2)c(NC(=O)C2COc3ccccc3O2)c1 (centres undefined),26.2%
12,CC(=O)NC1C(OCc2ccccc2)OC(COC(C)=O)C(OC(C)=O)C1OC(C)=O (centres undefined),55.7% (active)
13,CN(CC(=O)Nc1ccccc1F)CC(=O)Nc1ccccc1Br,-4.41%
14,CN(CCOc1ccccc1)Cc1nc2cc(Cl)ccc2c(=O)[nH]1,7.34%
15,O=C(Cc1ccc(S(=O)(=O)N2CCOCC2)s1)NCCC(c1ccccc1)c1ccccc1,98.1% (active)
16,CC(=O)Nc1cccc([N+](=O)[O-])c1,-0.87%
17,CCCn1c(N)c(C(=O)CSc2nc3ccccc3c(=O)n2-c2ccc(OC)cc2)c(=O)[nH]c1=O,-3.93%
18,O=C(Nc1ccncc1)c1cc(-c2ccccn2)nc2ccc(Br)cc12,2.98%
19,COc1ccc(NC(=O)Nc2ccc3nsnc3c2)cc1,5.81%
20,CCC(CC)NC(=O)/C=C/c1cccc([N+](=O)[O-])c1,44.7%
21,COc1cc(/C=N\NC(=O)c2nonc2N)c(OC)cc1Br,-4.69%
22,CCN(CC)CCCNC(=O)Cn1cnc2sc(C)c(S(=O)(=O)N3CCN(c4ncccn4)CC3)c2c1=O,1.29%
23,COC(=O)C1=CN(Cc2ccc(OC)c(OC)c2)C=C(C(=O)OC)C1c1cccs1,100% (active)
24,Nc1nc(SCC(=O)NNc2c(Cl)cc(Cl)cc2Cl)n[nH]1,-7.01%
25,c1ccc(CCn2nnnc2CN2CCN(C3CCCC3)CC2)cc1,85.5% (active)

row,Structure (SMILES),inhibition
1,CCC(C)(C)n1nnnc1C(c1cccs1)N1CCN(Cc2ccccc2)CC1 (centres undefined),50.4% (active)
2,CCNC(=S)NNC(=O)c1ccc2ncccc2c1,-8.24%
3,Cc1cc(C)c(C(N)=O)c(Cl)n1,-12.9%
4,COc1ccc(C2CC(c3ccccc3)=NN2C(=O)c2ccc(Cl)c([N+](=O)[O-])c2)cc1 (centres undefined),31.9%
5,O=C(Nc1ccnc(-c2ccncc2)n1)c1cccs1,1.21%
6,CN(CCc1cn[nH]c1)C(=O)CC1C(=O)NCCN1Cc1cccc(Oc2ccccc2)c1 (centres undefined),0.64%
7,CC(=O)Nc1ccc(OCC(=O)NCc2ccc(C)cc2)cc1,-6.13%
8,S=c1ccc2ccccc2[nH]1,-8.39%
9,CCC(C(=O)Nc1ccc2c(c1)OCCO2)c1ccccc1 (centres undefined),4.21%
10,Cc1nn(-c2ncc(C(F)(F)F)cc2Cl)c(=O)n1-c1ccccc1,-12.9%
11,O=C(CN1C(=O)/C(=C\c2ccccc2F)SC1=S)Nc1nc2ccccc2s1,-3.34%
12,COc1ccc(N2CCN(CCCNC(=O)C3CCN(S(=O)(=O)N4CCOCC4)CC3)CC2)cc1,-4.04%
13,O=C(/C=C\NCC(=O)c1ccccc1)c1ccccc1,2.41%
14,O=S(=O)(Nc1ccc2cn[nH]c2c1)c1ccccc1,6.15%
15,O=C1Oc2ccccc2C(=O)/C1=C/c1ccccc1O,7.18%
16,CS(=O)(=O)n1nc(-c2ccccc2)nc1NCc1ccco1,-5.02%
17,O=C(C1CCN(S(=O)(=O)c2ccc(Br)s2)CC1)N1CCN(C2CCCCC2)CC1,59.6% (active)
18,CCCN(CC(=O)Nc1ccccc1C)C(=O)c1cc(=O)[nH]c2ccccc12,1.78%
19,O=C(Nc1ccccc1C(=O)O)c1cc(S(=O)(=O)N2CCCCC2)cs1,-7.25%
20,Cc1cc(Cl)ccc1OCCCC(=O)NCc1ccccn1,5.49%
21,Cc1ccc(-c2csc(SCC(=O)Nc3cc(C)on3)n2)cc1,-6.88%
22,O=C(CN1CCSCC1)N/N=C/c1ccc(Cl)cc1,7.06%
23,Cn1nnnc1NCc1ccc(Cl)c(Cl)c1,6.1%
24,CC1CCN(CCC(=O)Nc2ccccc2)CC1,18.3%
